IL-1B inflam inh – inhibitors of inflammasome signaling (IL-1 beta secretion); THP-1 LPS/ATP IL-1B secretion, AlphaLISA, 16 h; active compounds read low; activity change, % at 57.5 µM; 4.7% of 360,000 active; AID 743279; in the data active means activity change below about -50%; inconclusive means mostly about -30% to -49%; further: on the % scale 0 is the no-effect control and ±100 the full control effect
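Secreted IL-1B measured by AlphaLISA bead assay after 16 h compound exposure of THP-1 cells; compounds (final up to 57.5 uM) added 1 h before LPS (250 ng/mL) and ATP (1.25 mM) stimulation; lower signal means less secretion.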
TDP1 cell noCPT – qHTS for Inhibitors of human tyrosyl-DNA phosphodiesterase 1 (TDP1): qHTS in cells in absence of CPT; DT40 Tdp1-/- hTDP1 cells, no CPT, ATP luminescence, 48 h; Potency, µM (highest dose often 46.2 µM), for inactives: top-dose activity change, negative = growth inhibition, hits mostly inhibitors; 15% of 420,000 active; AID 686978, 2013; further: potency means the concentration at half of the fitted maximal effect; on the % scale 0 is the no-effect control and ±100 the full control effect; nearly all actives have a fitted effect of over 55% in size
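Cells were dispensed at 400 per well, compounds added by pin tool, plates incubated ≥48 hr at 37 °C, then CellTiter-Glo added for 30 min at room temperature before luminescence reading. Line: DT40 Tdp1-/- complemented with hTDP1; camptothecin omitted.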
TDP1 inh – TDP1 (human) enzyme inhibition; 0.28% of 350,000 active; Potency, µM (highest dose often 130 µM), without a hit: at the top dose activity change, negative = inhibition, hits mostly inhibitors; Q9NUW8; recombinant TDP1, AlphaScreen DNA substrate cleavage; AID 485290; further: potency means the concentration at half of the fitted maximal effect; on the % scale 0 is the no-effect control and ±100 the full control effect; nearly all actives have a fitted effect of over 40% in size
Target sequence (Q9NUW8 whole entry, looked up): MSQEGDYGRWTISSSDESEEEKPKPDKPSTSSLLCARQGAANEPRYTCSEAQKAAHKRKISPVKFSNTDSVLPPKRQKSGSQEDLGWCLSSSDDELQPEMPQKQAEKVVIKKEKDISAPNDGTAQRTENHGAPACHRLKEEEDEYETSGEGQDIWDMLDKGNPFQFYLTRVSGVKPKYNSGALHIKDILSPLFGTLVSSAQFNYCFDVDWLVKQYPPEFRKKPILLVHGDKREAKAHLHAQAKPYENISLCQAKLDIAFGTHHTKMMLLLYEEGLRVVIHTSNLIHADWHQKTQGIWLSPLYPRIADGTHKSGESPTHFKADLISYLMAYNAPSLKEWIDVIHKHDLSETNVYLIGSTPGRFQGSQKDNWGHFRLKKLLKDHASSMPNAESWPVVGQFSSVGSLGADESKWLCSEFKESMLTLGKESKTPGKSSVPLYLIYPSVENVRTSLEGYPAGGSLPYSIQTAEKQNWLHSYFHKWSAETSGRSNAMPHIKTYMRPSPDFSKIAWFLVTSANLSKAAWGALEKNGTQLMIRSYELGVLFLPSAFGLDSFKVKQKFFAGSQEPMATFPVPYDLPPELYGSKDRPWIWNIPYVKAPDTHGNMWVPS
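Recombinant human Tdp1 (E. coli-expressed, 1 nM final) preincubated with compounds 15 min at room temperature, then 5'-biotin/3'-phosphotyrosine-FITC DNA substrate (15 nM final) added for 5 min. AlphaScreen beads (10 ug/ml final) added 10 min; cleavage lowers signal.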
TGFb inhibitor – TGF-b pathway inhibition. HepG2 CAGA-GFP TGF-b/SMAD3 reporter, GFP fluorescence, 18 h; TGF-beta stimulated, 500 pg/mL final. Potency, µM (top dose mostly 46.1 µM), inactives show at the highest dose activity, negative = inhibition, actives largely listed as inhibitors. 1.2% of 410,000 active; further: potency means the concentration at half of the fitted maximal effect; on the % scale 0 is the no-effect control and ±100 the full control effect; nearly all actives have a fitted effect of over 65% in size
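Inhibition was scored as loss of TGF-beta-induced (500 pg/mL final, 18 hours, 37 degrees C) GFP in HEPG2 cells carrying a CAGA-GFP reporter, in DMEM with 1% FBS. Well GFP was summed per cell; Activity was normalised to unstimulated and stimulated DMSO wells, then concentration-response fitting.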
HepG2 tox – HepG2 cytotoxicity, counter-screen for TGF-b inhibitors. HepG2 CAGA-GFP viability, ATP luminescence, 18 h. Potency, µM (highest dose often 46.1 µM), for the others: at the top dose activity change, negative = cytotoxicity, hits mostly cytotoxic. 0.76% of 410,000 active; further: potency means the concentration at half of the fitted maximal effect
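CellTiter-Glo luminescence gave cytotoxicity after 18 hours at 37 degrees C. The cells were HepG2 CAGA-GFP in 1% FBS DMEM, stimulated with 500 pg/mL TGF-beta after compound addition. %Activity was normalised to no-cell wells (complete cell-killing) and DMSO (no toxicity), and curves were fitted and classified.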
DT40 TDP1 CPT – growth inhibition of DT40 Tdp1-/-;hTDP1 cells with camptothecin (screen for TDP1 inhibitors); Potency, µM (top dose mostly 46.2 µM), for inactives: top-dose activity change, negative = growth inhibition, usual class: inhibitors; AID 686979; 12% of 420,000 active; chicken DT40 Tdp1-/-;hTDP1 cells + 20 nM CPT, ATP luminescence, 48 h; further: potency means the concentration at half of the fitted maximal effect; on the % scale 0 is the no-effect control and ±100 the full control effect; nearly all actives have a fitted effect of over 55% in size
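Cell growth measured by CellTiter-Glo luminescence after a minimum 48 h, 37 C compound exposure with 20 nM CPT in Tdp1-knockout DT40 cells stably expressing hTDP1, seeded 400/well; qHTS titration format.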
Active calls of the source: *; ! = a repeat was not active; [ ] = another dose, or the depositor's remark. Only some compounds are listed: those with a hit (about 19% of all), similar ones and a draw of the others. Unless noted, the call rests on the fitted dose curve; in most records, active means well fitted curve in the direction sought with a large enough effect; inconclusive means small, poorly fitted or top-dose-only effect, or another doubt; inactive means no such curve, though single readings can be large; an effect the other way counts as inactive or inconclusive.

What do the screens show for `N#C/C(=C/c1ccc(-c2ccc([N+](=O)[O-])cc2)o1)c1nnc(N2CCOCC2)n1-c1ccccc1`?
IL-1B inflam inh: -7; TDP1 cell noCPT: inconclusive; TGFb inhibitor: -9%; HepG2 tox: -18%; DT40 TDP1 CPT: inconclusive

What do the screens show for `Cc1cc(Cl)ccc1NC(=O)CN1C(=O)CSc2ccc(S(=O)(=O)N(C)C)cc21`?
TDP1 cell noCPT: -28%; TDP1 inh: -3%; TGFb inhibitor: -30%; HepG2 tox: -9%; DT40 TDP1 CPT: inconclusive

What do the screens show for `CC1CCN(c2ncnc3ccccc23)CC1`?
IL-1B inflam inh: -27; TDP1 cell noCPT: 23µM*; TDP1 inh: 0%; TGFb inhibitor: 0%; HepG2 tox: -20%; DT40 TDP1 CPT: 13µM*

What do the screens show for `CC1(C)CC[C@]2(CO)CC[C@]3(C)C(=CCC4[C@@]5(C)CC[C@H](O)[C@@](C)(CO)C5CC[C@]43C)[C@@H]2C1` (some centres not stated)?
IL-1B inflam inh: 10; TDP1 cell noCPT: inconclusive; TDP1 inh: 0%; TGFb inhibitor: -9%; HepG2 tox: -18%; DT40 TDP1 CPT: inconclusive

Results for CC(C)Nc1ncnc2c1ncn2[C@H]1CN(CCN2CCOCC2)C[C@@H](CO)O1 ?
IL-1B inflam inh: 5; TDP1 cell noCPT: 3%; TGFb inhibitor: -4%; HepG2 tox: -1%; DT40 TDP1 CPT: 10%

How did C=C1C(=O)O[C@@H]2[C@@H]1CC/C(C)=C\CC[C@@]1(C)O[C@H]21 do in these assays?
TDP1 inh: 14%[21 µM]

Results for COc1cccc(/C=N/NC(=O)CNC(=O)c2ccco2)c1O ?
IL-1B inflam inh: 77; TDP1 cell noCPT: 8.2µM*; TDP1 inh: 7%; TGFb inhibitor: -7%; HepG2 tox: 16%; DT40 TDP1 CPT: 6.5µM*

Results for Cc1cc2c(c(/C=C/C(=O)c3ccccc3)c1)OC1(C=C2)Oc2ccccc2C(=O)N1C (configuration not stated) ?
IL-1B inflam inh: -104*; TDP1 cell noCPT: 26µM*; TDP1 inh: 3%; TGFb inhibitor: inconclusive; HepG2 tox: -2%; DT40 TDP1 CPT: inconclusive

How did CN1C[C@@H]2[C@@H]3C(=O)N(Cc4ccccc4)C(=O)[C@@H]3[C@](Cc3ccccc3)(C1=O)N2C(=O)c1ccc(C(C)(C)C)cc1 do in these assays?
IL-1B inflam inh: -89*; TDP1 cell noCPT: 16µM*; TGFb inhibitor: inconclusive; HepG2 tox: -13%; DT40 TDP1 CPT: 16µM*

How did c1ccc(CSc2nnc(-c3cccs3)n2Cc2ccco2)cc1 do in these assays?
IL-1B inflam inh: -67*; TDP1 cell noCPT: inconclusive; TDP1 inh: 0%; TGFb inhibitor: 0%; HepG2 tox: -19%; DT40 TDP1 CPT: inconclusive

Results for CCC(=O)c1ccc(N2CCN(C(=O)c3cccs3)CC2)c(F)c1 ?
IL-1B inflam inh: 7; TDP1 cell noCPT: 21µM*; TGFb inhibitor: -19%; HepG2 tox: -15%; DT40 TDP1 CPT: inconclusive

How did O=C(COC(=O)/C=C/c1cccc([N+](=O)[O-])c1)Nc1cccnc1Cl do in these assays?
IL-1B inflam inh: 3; TDP1 cell noCPT: -23%; TDP1 inh: -3%; TGFb inhibitor: 0%; HepG2 tox: -21%; DT40 TDP1 CPT: 2%

How did CCc1nn(CCCC(=O)NCc2ccccc2Br)c(=O)c2cc3occc3n12 do in these assays?
IL-1B inflam inh: -8; TDP1 cell noCPT: inconclusive; TDP1 inh: 1%; TGFb inhibitor: -5%; HepG2 tox: -16%; DT40 TDP1 CPT: inconclusive

How did Cc1nc(C)c(-c2csc(Nc3cccc(O)c3)n2)s1 do in these assays?
IL-1B inflam inh: inconclusive; TDP1 cell noCPT: 23µM*; TDP1 inh: 5%; TGFb inhibitor: -6%; HepG2 tox: -8%; DT40 TDP1 CPT: inconclusive

Results for CCSc1nnc(NC(=O)[C@@H](NC(=O)c2cccc(C)c2)C(C)C)s1 ?
IL-1B inflam inh: 19; TDP1 cell noCPT: -18%; TDP1 inh: -3%; TGFb inhibitor: -8%; HepG2 tox: 9%; DT40 TDP1 CPT: -13%

What do the screens show for `O=C(NC1CC(=O)N(c2ccc3c(c2)OCCO3)C1)c1c(F)cccc1Cl` (configuration not stated)?
TDP1 cell noCPT: 0%; TDP1 inh: 3%; TGFb inhibitor: -1%; HepG2 tox: 1%; DT40 TDP1 CPT: 6%

How did Cc1cccc2c3c([nH]c12)CCN(C)C3 do in these assays?
IL-1B inflam inh: -13; TDP1 cell noCPT: inconclusive; TGFb inhibitor: 13%; HepG2 tox: 4%; DT40 TDP1 CPT: 24%

What do the screens show for `COc1ccc(NC(=O)C(C)N2Cc3ccccc3C2=O)cc1OC` (configuration not stated)?
TDP1 cell noCPT: 0%; TDP1 inh: 5%; TGFb inhibitor: 23%; HepG2 tox: 1%; DT40 TDP1 CPT: -3%

Results for CCOc1ccccc1C(=O)Nc1ccc2nc(N3CCN(c4ncccn4)CC3)cc(C)c2c1 ?
IL-1B inflam inh: inconclusive; TDP1 cell noCPT: 9.2µM*; TGFb inhibitor: 0%; HepG2 tox: -25%; DT40 TDP1 CPT: 18µM*

Results for Cc1cccc(NC(=O)Cn2c(=O)n(Cc3ccco3)c(=N)c3c4c(sc32)COC(C)(C)C4)c1 ?
IL-1B inflam inh: -25; TDP1 cell noCPT: inconclusive; TDP1 inh: 5%; TGFb inhibitor: -18%; HepG2 tox: 4%; DT40 TDP1 CPT: inconclusive

How did CC(Cc1cccc(C(F)(F)F)c1)NCCOC(=O)c1ccccc1 (configuration not stated) do in these assays?
IL-1B inflam inh: -22; TDP1 cell noCPT: 18µM*!; TDP1 inh: -6%[56.1 µM]; TGFb inhibitor: -4%; HepG2 tox: -30%; DT40 TDP1 CPT: inconclusive

Results for N/C(=N\OC(=O)N1CCOCC1)c1ccc(Br)cc1 ?
IL-1B inflam inh: -21; TDP1 cell noCPT: inconclusive; TDP1 inh: 3%; TGFb inhibitor: 8%; HepG2 tox: -31%; DT40 TDP1 CPT: 21µM*

Results for O=C(NCCc1csc(-c2cccnc2)n1)c1cccc(C(F)(F)F)c1 ?
TDP1 inh: 2%; TGFb inhibitor: -13%; HepG2 tox: -36%

Results for CC(C)C[C@H](NC(=O)[C@H](C)NC(=O)CNC(=O)[C@H](CCCCN)NC(=O)[C@H](CCCN=C(N)N)NC(=O)[C@H](C)NC(=O)[C@H](Cc1ccccc1)NC(=O)[C@@H](N)CCCN=C(N)N)C(=O)N[C@@H](CCCN=C(N)N)C(=O)N[C@@H](CCC(N)=O)C(=O)N[C@@H](CCCCN)C(=O)N[C@@H](CC(N)=O)C(=O)N[C@H](C(N)=O)C(C)C ?
TDP1 inh: 13%

What do the screens show for `COc1ccc(NC(=O)Cn2c(=O)oc3cc(Cl)ccc32)c(OC)c1`?
IL-1B inflam inh: 10; TDP1 cell noCPT: 6.5µM*; TDP1 inh: -2%; TGFb inhibitor: 20%; HepG2 tox: 1%; DT40 TDP1 CPT: inconclusive

What do the screens show for `Cc1ccc(CSc2ccc3nnc(CCNS(=O)(=O)c4ccc(C)cc4)n3n2)cc1`?
TDP1 cell noCPT: inconclusive; TDP1 inh: 8%; TGFb inhibitor: inconclusive; HepG2 tox: -31%; DT40 TDP1 CPT: 16µM*
